From PubChem BioAssay
VACV mCherry inh = inhibitors of vaccinia virus infection (mCherry reporter signal); Vaccinia virus mCherry reporter infection, fluorescence; Potency, µM (highest dose often 36.5 µM), most hits filed as inhibitors; 310,000 tested, 0.63% active; AID 720579; calls by dose curve; tested in A549 cells; further: nearly all actives have a fitted effect of over 35% in size
Vaccinia Venus = inhibitors of vaccinia virus (Venus reporter) | Vaccinia virus Venus reporter expression, fluorescence | Potency, µM (series often up to 36.5 µM), actives largely listed as inhibitors | 330,000 tested, 0.46% active | AID 720580; calls by dose curve; tested in A549 cells; further: nearly all actives have a fitted effect of over 30% in size
AmpC no deterg = AmpC beta-lactamase inhibition without detergent; P00811; AmpC nitrocefin hydrolysis, absorbance 480 nm, 0.0001% Triton; Potency, µM (series often up to 57.1 µM), usual class: inhibitors; 330,000 tested, 0.52% active; AID 485341; further: nearly all actives have a fitted effect of over 20% in size
Target sequence (P00811 whole entry, looked up): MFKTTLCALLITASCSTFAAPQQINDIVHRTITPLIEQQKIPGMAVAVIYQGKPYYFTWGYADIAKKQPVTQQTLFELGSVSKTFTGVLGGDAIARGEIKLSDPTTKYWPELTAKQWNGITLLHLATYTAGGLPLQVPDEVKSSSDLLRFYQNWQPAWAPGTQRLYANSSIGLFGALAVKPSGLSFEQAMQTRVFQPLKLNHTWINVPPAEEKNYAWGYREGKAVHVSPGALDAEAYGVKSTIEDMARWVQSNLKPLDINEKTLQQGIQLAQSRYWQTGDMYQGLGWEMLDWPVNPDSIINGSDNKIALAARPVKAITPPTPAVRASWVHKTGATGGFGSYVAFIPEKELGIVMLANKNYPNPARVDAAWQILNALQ
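AmpC (5.3 nM in the dispensed reagent) in 20 mM phosphate pH 7.0 with 0.01% (detergent screen) or 0.0001% Triton X-100 was preincubated with compounds for 15 min at room temperature. Nitrocefin was then added from an 800 uM solution, and hydrolysis was followed at 480 nm.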
AmpC detergent = inhibitors of E. coli AmpC beta-lactamase with detergent; P00811; 370,000 tested, 0.041% active; Potency, µM (series often up to 114 µM), actives largely listed as inhibitors; AmpC hydrolysis of nitrocefin, absorbance 480 nm, 0.01% Triton; further: nearly all actives have a fitted effect of over 25% in size
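20 mM phosphate pH 7.0 + 0.01% (detergent screen) or 0.0001% Triton X-100; 5.3 nM AmpC reagent; cpd preinc 15 min RT; nitrocefin (800 uM stock) to start; A480 q20 s × 4 min; Activity was normalised to no-enzyme and no-compound control wells.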
Numbers stand for hits; ! = not confirmed by another sample; [ ] = dose if it differs, or a comment. Sampled rows, rich in hits. Any-hit rate of the full collection: about 1.1%. Unless noted, the call rests on the fitted dose curve; in most records, active means well fitted curve in the direction sought with a large enough effect; inconclusive means small, poorly fitted or top-dose-only effect, or another doubt; inactive means no such curve, though single readings can be large; an effect the other way counts as inactive or inconclusive.

For O=C(/C=C/c1ccccc1Cl)c1ccc[nH]1 the results were VACV mCherry inh 12.6µM, Vaccinia Venus inconclusive, AmpC no deterg inactive and AmpC detergent inactive.
`S=C1NC2=C(CCCC2=C2SCCS2)C(c2ccccc2)N1` (stereo unspecified) gave VACV mCherry inh inactive, Vaccinia Venus inactive, AmpC no deterg inactive and AmpC detergent inactive.
`Nc1cc([N+](=O)[O-])cc(N)c1N` gave VACV mCherry inh inactive and Vaccinia Venus inactive.
O=C(C[n+]1cccc(Cl)c1)c1ccc(O)c(O)c1 was read as VACV mCherry inh inactive and Vaccinia Venus inactive.
Screening Cc1ccccc1C(=O)N1CCc2c(cnc(C)c2CNC(=O)CN2CCCCC2)C1 returned VACV mCherry inh inactive and Vaccinia Venus inactive.
`C(=N\Nc1nc2ccccc2[nH]1)/c1ccccn1` gave AmpC no deterg inactive and AmpC detergent inconclusive.
`Cc1cc(CNC(=O)CCN2Cc3cc(Cl)ccc3OC(C)C2)nn1C` (stereo unspecified) gave VACV mCherry inh inactive and Vaccinia Venus inactive.
Screening c1coc(CNc2ncnc3[nH]ncc23)c1 returned VACV mCherry inh 6.3µM!, Vaccinia Venus inconclusive, AmpC no deterg inactive and AmpC detergent inactive.
COc1cc(=O)n2c(c1C(=O)N(C)Cc1ccsc1)CCN(Cc1c(C)nn(C)c1Cl)CC2 was read as VACV mCherry inh inactive and Vaccinia Venus inactive.
COc1cccc(CN2CCCC(c3nc(-c4ccncc4)ncc3-c3ccccc3)C2)c1O (stereo unspecified) was read as VACV mCherry inh inactive and Vaccinia Venus inactive.
`CCCCn1nnc(NC(=S)NC(=O)c2cccs2)n1` gave VACV mCherry inh inconclusive, Vaccinia Venus 2.24µM, AmpC no deterg inactive and AmpC detergent inactive.
`CC(=O)c1ccccc1-c1ccc2c(c1)CC(CNC(=O)Cc1c[nH]c3ccccc13)O2` (stereo unspecified) gave VACV mCherry inh inactive and Vaccinia Venus inactive.
CCn1c(-c2ccccc2F)nc2cc(NC(C)=O)cc(C(=O)N3CCCC3c3nccs3)c21 (stereo unspecified) was read as VACV mCherry inh inactive and Vaccinia Venus inactive.
`Cc1csc[n+]1CC(=O)c1ccc(I)cc1` gave VACV mCherry inh inactive and Vaccinia Venus inactive.
For COc1ccc(S(=O)(=O)NCC(c2cccnc2)N2CCN(c3ccccc3)CC2)cc1C (stereo unspecified) the results were VACV mCherry inh inactive[1.46 µM], Vaccinia Venus 10µM, AmpC no deterg inactive and AmpC detergent inactive.
Screening C(=C\c1ccc2ccccc2n1)/c1ccc2ccccc2n1 returned VACV mCherry inh inactive and Vaccinia Venus inactive.
N#Cc1c2c(c(Cl)n3c1nc1ccccc13)CCCC2 was read as VACV mCherry inh inactive and Vaccinia Venus inconclusive.
For C/C=C\C(=O)Nc1cccc(C2=NOC3(C2)C[C@@H](C(N)=O)N(C(=O)CC(c2ccccc2)c2ccccc2)C3)c1 (stereo partly specified) the results were VACV mCherry inh inconclusive, Vaccinia Venus inconclusive, AmpC no deterg inactive and AmpC detergent inactive.
`O=C(CNC1CCCCCC1)Nc1ccc(S(=O)(=O)NC2CC2)cc1` gave VACV mCherry inh inactive, Vaccinia Venus inactive, AmpC no deterg 0.159µM and AmpC detergent inactive.
O=Cc1ccc(N2CCOCC2)cc1 was read as VACV mCherry inh inactive and Vaccinia Venus inactive.
For CN(C)CCCn1c(=S)[nH]c2ccccc2c1=O the results were VACV mCherry inh inactive, Vaccinia Venus inactive, AmpC no deterg inactive and AmpC detergent inactive.
For O=C1C=C(c2c(O)ccc3ccccc23)c2ccccc2C1=O the results were VACV mCherry inh 10µM and Vaccinia Venus 11.2µM.
CCOC(=O)Nc1ccc2c(c1)C(=NO)c1ccccc1-2 was read as VACV mCherry inh inactive and Vaccinia Venus inconclusive.
`Cc1oc(-c2cccc(NC(=O)c3ccccn3)c2)nc1CNC(=O)C#Cc1ccccc1` gave VACV mCherry inh inactive and Vaccinia Venus inactive.
CN1CCC(OC2c3ccccc3CCc3ccccc32)CC1 was read as VACV mCherry inh inactive and Vaccinia Venus inactive.
COc1ccc(N2CC(C(=O)OCC(=O)c3ccccc3)CC2=O)cc1 (stereo unspecified) was read as VACV mCherry inh inactive, Vaccinia Venus inactive, AmpC no deterg inactive and AmpC detergent inconclusive.
Screening O=C(O)Cc1ccc(C(=O)CSc2ccccc2)s1 returned AmpC no deterg inconclusive and AmpC detergent inactive.
O=c1cc(CO)oc(C(Nc2ccccn2)c2cccc(F)c2)c1O (stereo unspecified) was read as VACV mCherry inh inactive, Vaccinia Venus inactive, AmpC no deterg 40µM and AmpC detergent inconclusive.
For Cn1c(C(=O)NCCCN2CCCCCC2)cc2c(=O)n(C)c3ccccc3c21 the results were AmpC no deterg 11.2µM and AmpC detergent inconclusive.
CC(=O)O[C@H]1C[C@H](O[C@H]2[C@@H](O)C[C@H](O[C@H]3[C@@H](O)C[C@H](O[C@H]4CC[C@@]5(C)[C@H](CC[C@@H]6[C@@H]5C[C@@H](O)[C@]5(C)[C@@H](C7=CC(=O)OC7)CC[C@]65O)C4)O[C@@H]3C)O[C@@H]2C)O[C@H](C)[C@H]1O[C@@H]1O[C@H](CO)[C@@H](O)[C@H](O)[C@H]1O was read as VACV mCherry inh inconclusive and Vaccinia Venus 2.5µM.
For Cc1ccc(-c2nc3cc(Cl)ccc3o2)cc1NC(=O)COc1ccccc1C the results were VACV mCherry inh inactive and Vaccinia Venus inactive.
Cc1cc(N/N=C/c2ccccc2Cl)nc(NCc2ccccc2)n1 was read as VACV mCherry inh 13µM, Vaccinia Venus inconclusive, AmpC no deterg inactive and AmpC detergent inconclusive.
Screening CCOc1ccc(CCN2C(=S)N([C@@H](CC(C)C)CN3CCCC3CN3C(=S)NC[C@@H]3Cc3ccc(O)cc3)C[C@@H]2Cc2ccc(O)cc2)cc1 (stereo partly specified) returned VACV mCherry inh inconclusive and Vaccinia Venus 10µM.
Screening COC(=O)c1nc(-c2ccc3c(n2)C(=O)C(N)=C(OC)C3=O)c(N)c(-c2ccc(OC)c(OC)c2O)c1C returned VACV mCherry inh inactive, Vaccinia Venus inactive, AmpC no deterg inactive and AmpC detergent inactive.
